Among the data in PubChem BioAssay (NCI) are growth inhibition values, retold here.

About 79,000 compounds went through this panel and 15% of them were active in at least one assay; those are over-represented in the sample as a whole. Values without a mark were called inactive. Calls of active or inactive are those of the source. No stated cut-off is given here; in the data, active means growth inhibition above about 70%; inactive means the rest.

Assay [1] is described as follows: NCI Yeast Anticancer Drug Screen. Data for the rad50 strain (AID 155).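 Further: 0% = growth of vehicle-only cultures of the same strain.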 The settings on record: S. cerevisiae rad50 strain growth inhibition, active compounds read high. A digest of the protocol:
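DNA repair mutant yeast, compound exposure, growth read-out; inhibition is taken relative to vehicle.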

The nature of assay [2]: NCI Yeast Anticancer Drug Screen. Data for the mec2-1 strain (AID 157). Conditions: S. cerevisiae mec2-1 strain, active compounds read high. A digest of the protocol:
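Using mec2-1 yeast: add compound, measure growth, express inhibition versus vehicle-treated cultures.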

Assay [3] is described as follows: NCI Yeast Anticancer Drug Screen. Data for the sgs1 mgt1 strain (AID 161).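 Further: 0% = growth of cultures given vehicle only.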 The settings on record: S. cerevisiae sgs1 mgt1 strain, active compounds read high. A digest of the protocol: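 Growth of a repair-deficient yeast mutant was monitored after compound treatment and expressed as inhibition relative to vehicle-treated cultures.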
A short description of assay [4]: NCI Yeast Anticancer Drug Screen. Data for the cln2 rad14 strain (AID 165).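 Further: 0% = growth equal to vehicle treated cultures.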 Conditions: S. cerevisiae cln2 rad14 strain, active compounds read high. A digest of the protocol: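 Yeast strain cln2 rad14, bearing defects in cell cycle control and DNA repair, serves as the test system; values reflect growth inhibition compared with vehicle.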
Assay [5] can be described thus: NCI Yeast Anticancer Drug Screen. Data for the bub3 strain (AID 167). Conditions: S. cerevisiae bub3 mutant strain, active compounds read high. A digest of the protocol: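 In this screen, a yeast mutant lacking normal mitotic checkpoint function is challenged with compound. Relative growth versus vehicle gives the inhibition value.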
The nature of assay [6]: NCI Yeast Anticancer Drug Screen. Data for the mlh1 rad18 strain (AID 175). The settings on record: S. cerevisiae mlh1 rad18 strain growth inhibition, active compounds read high. In short, it runs like this:
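Steps: expose repair-defective yeast to compound; measure growth; express inhibition against vehicle-treated controls.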

[7] abbreviates: at 5.0 µM (retest, dose inferred, filed as 0.5).
[8] abbreviates: at 50.0 µM (retest, dose inferred, filed as 5.0).

As to `Cc1ccc(S(=O)(=O)N/N=C/c2oc(-c3cccc([N+](=O)[O-])c3)c(-c3cccc([N+](=O)[O-])c3)c2[N+](=O)[O-])cc1`, the growth inhibition in assay [1] (setting [7]) was 56%; in assay [1] (setting [8]), 56%; in assay [1] (at 50.0 µM), 86.7% (active); in assay [2] (setting [7]) it was 17%; in assay [2] (setting [8]) it was 17%; in assay [2] (at 50.0 µM), 92.7% (active). Moreover, the growth inhibition in assay [3] (setting [7]) is 50%; in assay [3] (setting [8]), 50%; in assay [3] (at 50.0 µM) it was 92.1% (active); in assay [4] (setting [7]), 27%; in assay [4] (setting [8]), 27%; in assay [4] (at 50.0 µM), 91.7% (active). In addition, the growth inhibition in assay [5] (setting [7]) was 31%; in assay [5] (setting [8]), 31%; in assay [5] (at 50.0 µM), 87.9% (active); in assay [6] (setting [7]) it was 57%; in assay [6] (setting [8]) it was 57%; in assay [6] (at 50.0 µM), 89.7% (active).
Take `CC(=O)Nc1[c-]cccc1.CC(=O)Nc1[c-]cccc1.CC(=O)O.CC(=O)O.[Pd].[Pd]`: the growth inhibition in assay [1] (setting [7]) was 2%; in assay [1] (setting [8]), 31%; in assay [1] (at 50.0 µM), 79.8% (active); in assay [2] (setting [7]), -1%; in assay [2] (setting [8]), 51%; in assay [2] (at 50.0 µM), 87.2% (active). Moreover, the growth inhibition in assay [3] (setting [7]) was 17%; in assay [3] (setting [8]), 89% (active); in assay [3] (at 50.0 µM), 92.5% (active); in assay [4] (setting [7]) it was -7%; in assay [4] (setting [8]), 25%; in assay [4] (at 50.0 µM), 45.1%. Further, the growth inhibition in assay [5] (setting [7]) is -4%; in assay [5] (setting [8]), 31%; in assay [5] (at 50.0 µM) it was 58.7%; in assay [6] (setting [7]) it was -1%; in assay [6] (setting [8]), 55%; in assay [6] (at 50.0 µM), 95.8% (active).
Take `COc1ccc(/C=C(/C#N)c2ccccc2)cc1`: the growth inhibition was 8% in assay [1] (setting [7]); -2% in assay [1] (setting [8]); 67.1% in assay [1] (at 50.0 µM); 9% in assay [2] (setting [7]); 27% in assay [2] (setting [8]); 19.6% in assay [2] (at 50.0 µM). Besides, the growth inhibition is 9% in assay [3] (setting [7]); 2% in assay [3] (setting [8]); 81.5% (active) in assay [3] (at 50.0 µM); 1% in assay [4] (setting [7]); 4% in assay [4] (setting [8]); 16.4% in assay [4] (at 50.0 µM). Further, the growth inhibition in assay [5] (setting [7]) was 10%; in assay [5] (setting [8]), 55%; in assay [5] (at 50.0 µM) it was 73.5% (active); in assay [6] (setting [7]), 5%; in assay [6] (setting [8]), 19%; in assay [6] (at 50.0 µM) it was 69%.
As to `CCN(CC)CCNc1c(OC)cc(C)c2sc3ccccc3c(=O)c12`, the growth inhibition in assay [1] (setting [7]) is 8%; in assay [1] (setting [8]), 75% (active); in assay [1] (at 50.0 µM) it was 81.2% (active); in assay [2] (setting [7]), 6%; in assay [2] (setting [8]), -1%; in assay [2] (at 50.0 µM), 39.5%. In addition, the growth inhibition in assay [3] (setting [7]) was 0%; in assay [3] (setting [8]), 66%; in assay [3] (at 50.0 µM), 82.8% (active); in assay [4] (setting [7]) it was 1%; in assay [4] (setting [8]), 39%; in assay [4] (at 50.0 µM), 33.1%. Besides, the growth inhibition is 1% in assay [5] (setting [7]); 33% in assay [5] (setting [8]); 57% in assay [5] (at 50.0 µM); 4% in assay [6] (setting [7]); 86% (active) in assay [6] (setting [8]); 94% (active) in assay [6] (at 50.0 µM).
Turning to `Oc1ccc(CC2CCC(O)CC2)cc1` (configuration not stated), the growth inhibition in assay [1] (setting [7]) is -169%; in assay [1] (setting [8]), -33%; in assay [1] (at 50.0 µM) it was 50.5%; in assay [2] (setting [7]) it was -61%; in assay [2] (setting [8]), -33%; in assay [2] (at 50.0 µM), 28.6%. The growth inhibition was -66% in assay [3] (setting [7]); -54% in assay [3] (setting [8]); 22.6% in assay [3] (at 50.0 µM); -59% in assay [4] (setting [7]); -43% in assay [4] (setting [8]); 45% in assay [4] (at 50.0 µM). Also, the growth inhibition in assay [5] (setting [7]) was -76%; in assay [5] (setting [8]), -24%; in assay [5] (at 50.0 µM), 46.6%; in assay [6] (setting [7]), -121%; in assay [6] (setting [8]) it was -78%; in assay [6] (at 50.0 µM) it was 24.2%.
Take `CC(=O)OC(OC(C)=O)c1ccc2ccc3cccc4ccc1c2c34`: the growth inhibition in assay [1] (setting [7]) is 16%; in assay [1] (setting [8]), 89% (active); in assay [1] (at 50.0 µM) it was 63.4%; in assay [2] (setting [7]), -1%; in assay [2] (setting [8]) it was 78% (active); in assay [2] (at 50.0 µM), 45.8%. Further, the growth inhibition in assay [3] (setting [7]) is -16%; in assay [3] (setting [8]), 84% (active); in assay [3] (at 50.0 µM), 61%; in assay [4] (setting [7]), 3%; in assay [4] (setting [8]) it was 78% (active); in assay [4] (at 50.0 µM), 45.2%. In addition, the growth inhibition is -17% in assay [5] (setting [7]); 85% (active) in assay [5] (setting [8]); 69% in assay [5] (at 50.0 µM); -3% in assay [6] (setting [7]); 89% (active) in assay [6] (setting [8]); 71.7% (active) in assay [6] (at 50.0 µM).
Regarding `CCc1cccc(CC)c1N=Nc1c(N)nc(N)[nH]c1=O`, the growth inhibition in assay [1] (setting [7]) is -11%; in assay [1] (setting [8]), -6%; in assay [1] (at 50.0 µM) it was -4.8%; in assay [2] (setting [7]), -23%; in assay [2] (setting [8]), -9%; in assay [2] (at 50.0 µM) it was -32%. The growth inhibition in assay [3] (setting [7]) was -11%; in assay [3] (setting [8]), 6%; in assay [3] (at 50.0 µM), 39.8%; in assay [4] (setting [7]), 0%; in assay [4] (setting [8]), 2%; in assay [4] (at 50.0 µM), -21%. The growth inhibition in assay [5] (setting [7]) was -2%; in assay [5] (setting [8]) it was -3%; in assay [5] (at 50.0 µM) it was -19.8%; in assay [6] (setting [7]), 8%; in assay [6] (setting [8]), -30%; in assay [6] (at 50.0 µM), -11.7%.
In the case of `O=C1C(=O)C(CCCO)(CCCO)CCCCCCCCC1(CCCO)CCCO`, the growth inhibition was -9% in assay [1] (setting [7]); -3% in assay [1] (setting [8]); 31.4% in assay [1] (at 50.0 µM); 5% in assay [2] (setting [7]); -11% in assay [2] (setting [8]); -35.1% in assay [2] (at 50.0 µM). Also, the growth inhibition was 5% in assay [3] (setting [7]); 8% in assay [3] (setting [8]); 0% in assay [3] (at 50.0 µM); 6% in assay [4] (setting [7]); 19% in assay [4] (setting [8]); 63.8% in assay [4] (at 50.0 µM). Further, the growth inhibition in assay [5] (setting [7]) was 13%; in assay [5] (setting [8]), -7%; in assay [5] (at 50.0 µM) it was -6.5%; in assay [6] (setting [7]), -8%; in assay [6] (setting [8]), 0%; in assay [6] (at 50.0 µM) it was -5.95%.
Regarding `CN(C)CCCNc1c2ccccc2nc2cccc([N+](=O)[O-])c12`, the growth inhibition in assay [1] (setting [7]) is 93% (active); in assay [1] (setting [8]) it was 99% (active); in assay [1] (at 50.0 µM), 89.4% (active); in assay [2] (setting [7]), 95% (active); in assay [2] (setting [8]), 99% (active); in assay [2] (at 50.0 µM) it was 93% (active). In addition, the growth inhibition was 95% (active) in assay [3] (setting [7]); 99% (active) in assay [3] (setting [8]); 92.8% (active) in assay [3] (at 50.0 µM); 95% (active) in assay [4] (setting [7]); 99% (active) in assay [4] (setting [8]); 89.2% (active) in assay [4] (at 50.0 µM). Also, the growth inhibition in assay [5] (setting [7]) was 76% (active); in assay [5] (setting [8]), 99% (active); in assay [5] (at 50.0 µM), 90.8% (active); in assay [6] (setting [7]), 90% (active); in assay [6] (setting [8]), 98% (active); in assay [6] (at 50.0 µM) it was 89.9% (active).
